“And” between values parts separate entries of the source, which are not always exact repeats. Equal values may be shown once. In all, about 100,000 compounds went through this assay and about 770 (0.77%) were called active. For the sample, actives were picked, then their nearest neighbours and some compounds at random. Unmarked numbers belong to inactive results. Rule as the data show it: active = inhibition above about 50%; inactive = the rest.
Biological target: Gag-Pol polyprotein (Human immunodeficiency virus type 1 group M subtype B (isolate HXB2)) (UniProt P04585)
Assay: RNase H inhibition, HIV 1 Gag Pol polyprotein, FRET biochemical assay, screening (AID 372)
Details: HIV-1 RT RNase H, FRET RNA/DNA substrate fluorescence; at 10 µM; hits give high values

In the case of `CC12CCC3C(CC=C4CC(O)CCC43C)C1C/C(=C\c1ccc([N+](=O)[O-])cc1)C2=O` (centres undefined), the inhibition was 55% (active).
In the case of `O=C1NC(=O)C(=Cc2cccn2-c2ccc(Br)cc2)C(=O)N1`, the inhibition was 50% (active).
For `CCOc1cccc(=[O+]CC)c2c(C)oc(C)c12`, the inhibition was 2% and 12%.
For `O=C1NC(=S)NC(=O)C1=Cc1ccc(OCc2ccc(Br)cc2)cc1`, the inhibition was 59% (active).
In the case of `COc1ccc(OCC(=O)Nc2ccc(Br)cc2C(=O)c2ccccc2)cc1`, the inhibition was 51% (active).
With `O=C1NC(=S)NC(=O)C1=Cc1ccc(-c2ccc([N+](=O)[O-])cc2Br)o1` the inhibition was 56% (active).
In the case of `O=C1NC(=S)NC(=O)C1=Cc1ccc(-c2ccc(Br)c(Cl)c2)o1`, the inhibition was 54% (active).
In the case of `O=C1NC(=S)NC(=O)C1=Cc1ccc(-c2cc(Cl)c([N+](=O)[O-])cc2Cl)o1`, the inhibition was 50% (active).
For `Cc1ccc(OCCn2cc(/C=C3/C(=O)NC(=O)N(Cc4ccco4)C3=O)c3ccccc32)cc1`, the inhibition was 52% (active).
For `O=C1NC(=O)N(Cc2ccco2)C(=O)/C1=C\c1ccc(-c2cccc([N+](=O)[O-])c2)o1`, the inhibition was 57% (active).
For `C/C(=C\c1ccc(Cl)cc1Cl)[N+](=O)[O-]`, the inhibition was 51% (active).
`CCN1C(=O)/C(=C/c2cccn2C)C(=O)NC1=S` was tested, and the inhibition was 51% (active).
With `Cc1cc(-c2ccc(C=C3C(=O)NC(=O)NC3=O)o2)ccc1[N+](=O)[O-]` the inhibition was 67% (active).
In the case of `Cc1ccc(-c2ccc(C=C3C(=O)NC(=S)NC3=O)o2)cc1[N+](=O)[O-]`, the inhibition was 62% (active).

Compared with `CC(=O)OC1CCC2(C)C(=CCC3C4C/C(=C\c5ccc([N+](=O)[O-])cc5)C(=O)C4(C)CCC32)C1` (centres undefined), `CC12CCC3C(CC=C4CC(O)CCC43C)C1C/C(=C\c1ccc(F)cc1)C2=O` (centres undefined) is higher in inhibition: 9% for the first, 11% for the second.

Going from `Cc1cc(OCc2ccc(Cl)cc2)c2c3c(c(=O)oc2c1)CCC3` to `Cc1ccccc1N1CCN(Cc2ccc(Cl)cc2Cl)CC1`, the inhibition falls from 3% to 2%.

Going from `Oc1c(I)cc(I)cc1CN1CCN(c2ccccc2F)CC1` to `Clc1ccc(N2CCN(CCc3ccccc3)CC2)cc1`, the inhibition rises from 8% to 14%.

Compared with `Cc1cc(C=C2C(=O)NC(=O)NC2=O)c(C)n1-c1ccc(Br)cc1`, `Cc1ccc(-n2c(C)cc(/C=C3/C(=O)NC(=O)N(Cc4ccco4)C3=O)c2C)cc1` is higher in inhibition: 9% for the first, 16% for the second.

First: Cc1cc(C)cc(N2C(=O)NC(=O)/C(=C\c3cccn3-c3ccccc3)C2=O)c1
Second: COc1cc(/C=C2\C(=O)NC(=O)N(c3ccccc3)C2=O)c([N+](=O)[O-])cc1OC
The inhibition of the first is higher: 28% for the first, 5% for the second.

Compared with `CN1C(=O)C(Cc2c[nH]c3ccccc23)C(=O)N(C)C1=O`, `CN1C(=O)/C(=C\c2cn(Cc3ccccc3)c3ccccc23)C(=O)NC1=S` is higher in inhibition: 0% for the first, 15% for the second.

Compared with `O=[N+]([O-])c1ccccc1CNCCc1ccc(F)cc1`, `O=C(Nc1ccc(Cl)cc1C(=O)c1ccccc1)c1ccc([N+](=O)[O-])cc1` is higher in inhibition: 1% for the first, 16% for the second.

Going from `CCN(CC)C(=O)c1ccc(NC(C)=O)cc1` to `CCOC(=O)C1=C(N)OC(C)=C(C(C)=O)C12C(=O)Nc1ccccc12` (centres undefined), the inhibition rises from 9% to 10%.

First: O=C(O)c1cn(Cc2ccccc2)c2ccccc12
Second: O=C1NC(=O)N(Cc2ccco2)C(=O)/C1=C\c1cn(Cc2ccccc2)c2ccccc12
The inhibition of the first is lower: 8% for the first, 23% for the second.

First: CCOc1ccc(C=C2C(=O)NC(=S)NC2=O)cc1
Second: O=C1NC(=S)NC(=O)C1=Cc1ccc(OCc2cccc(C(=O)O)c2)cc1
The inhibition of the first is higher: 12% for the first, 5% for the second.

Going from `COc1ccc(CN2CCN(CCO)CC2)c(OC)c1` to `COc1ccc(CN2CCN(Cc3cccc(OC)c3)CC2)cc1`, the inhibition falls from 9% to 7%.

First: CSc1ccc(C2C(C#N)=C(N)Oc3c2c(=O)oc2ccccc32)cc1 (centres undefined)
Second: COc1ccc(C2c3c(c4ccccc4oc3=O)Oc3c2c(=O)oc2ccccc32)cc1Cn1nc(C)c([N+](=O)[O-])c1C
The inhibition of the first is lower: 7% for the first, 16% for the second.

Going from `O=C(COc1ccccc1)Nc1ccc(Cl)cc1C(=O)c1ccccc1` to `O=C(COc1ccc([N+](=O)[O-])cc1)Nc1ccc(Br)cc1C(=O)c1ccccc1`, the inhibition rises from 37% to 49%.

Compared with `C=CCOC(=O)C1=C(C)OC(N)=C(C(=O)OCC)C12C(=O)Nc1ccccc12` (centres undefined), `Cc1cc(-c2ccc(C=C3C(=O)NC(=S)NC3=O)o2)c(C)c([N+](=O)[O-])c1` is higher in inhibition: 2% for the first, 27% for the second.

First: Cc1ccc(-c2ccc(C=C3C(=O)NC(=S)NC3=O)o2)c(Br)c1
Second: O=C1NC(=S)NC(=O)C1=Cc1ccc(-c2cc(Cl)ccc2Cl)o1
The inhibition of the first is higher: 36% for the first, 0% for the second.

Compared with `CN1C(=O)NC(=O)/C(=C/c2ccc(-c3ccc([N+](=O)[O-])cc3Br)o2)C1=O`, `CN1C(=O)NC(=O)/C(=C/c2ccc(-c3cccc([N+](=O)[O-])c3)o2)C1=O` is lower in inhibition: 26% for the first, 14% for the second.

Compared with `O=C1NC(=S)NC(=O)C1=Cc1ccc(-c2ccc(C(=O)O)c(Cl)c2)o1`, `O=C1NC(=S)NC(=O)C1=Cc1ccc(-c2ccc(Cl)c(Cl)c2)o1` is lower in inhibition: 17% for the first, 0% for the second.

Going from `CC(C)OC(=O)N1CCN(/C(N)=N/[N+](=O)[O-])CC1` to `O=C(COc1ccc2ccccc2c1)N1CCN(Cc2ccc3c(c2)OCO3)CC1`, the inhibition rises from 7% to 17%.

Going from `O=c1c2ccccc2nc(-c2ccc(Cl)cc2Cl)n1-c1nccs1` to `Cc1cccc(-n2c(/C=C/c3ccco3)nc3ccccc3c2=O)c1`, the inhibition falls from 6% to 4%.

Going from `CN1C(=O)C(=Cc2ccc(-c3cccc([N+](=O)[O-])c3)o2)C(=O)N(C)C1=S` to `Cc1cc(-c2ccc(C=C3C(=O)NC(=S)NC3=O)o2)cc([N+](=O)[O-])c1C`, the inhibition rises from 21% to 35%.

First: COc1cc(/C=C(\C)[N+](=O)[O-])cc(OC)c1OC
Second: Cc1cc([N+](=O)[O-])c(C)cc1-c1ccc(C=C2C(=O)NC(=O)NC2=O)o1
The inhibition of the first is lower: 4% for the first, 16% for the second.

Going from `N#CC(C#N)=Cc1ccc(Cl)cc1Cl` to `Cn1cccc1/C=C1/C(=O)NC(=S)N(c2ccc(Cl)cc2)C1=O`, the inhibition rises from 3% to 41%.

Going from `CCOc1ccc(N2C(=O)CC(=O)NC2=S)cc1` to `Cc1c(-c2ccc(C=C3C(=O)NC(=S)NC3=O)o2)ccc([N+](=O)[O-])c1C`, the inhibition rises from 11% to 43%.

Compared with `O=C1NC(=S)NC(=O)C1=Cc1ccc(-c2ccc(C(=O)O)cc2)o1`, `Cc1c(-c2ccc(C=C3C(=O)NC(=O)NC3=O)o2)ccc([N+](=O)[O-])c1C` is higher in inhibition: 14% for the first, 18% for the second.

Going from `C=CCN1C(=O)NC(=O)C(=Cc2cccn2C)C1=O` to `Cc1cccc(-n2c(/C=C3\C(=O)Nc4ccccc43)nc3ccc(I)cc3c2=O)c1`, the inhibition rises from 0% to 15%.

From PubChem BioAssay AID372 (MTDP, 2006)
